In the supplement of paper PMC7866885, “A novel bicyclic 2,4-diaminopyrimidine inhibitor of Streptococcus suis dihydrofolate reductase” (PeerJ, 2021) one finds percent growth data, which are given here for 39 compounds.

One experiment has as its system Streptococcus suis HE06. As to the kind of experiment: percent growth relative to DMSO control; higher = less growth inhibition. The note with it: 10 µM; incubation time 18 h. The procedure: (§1)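 CLSI broth microdilution: 5x10^4 CFU of Streptococcus suis (strain P1/7 or HE06) incubated with 10 µM Pathogen Box compound in cation-adjusted Mueller Hinton broth, 37 °C, 5% CO2, 18 h. Growth read as OD600 and expressed as percent of the DMSO-treated control (100%); mean ± SD of three independent experiments.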

The subject of another experiment is Streptococcus suis P1/7. Described as above. The note with it: 10 µM; incubation time 18 h. The procedure: as §1

± gives the standard deviation.

Consider `O=C(NCCc1ccn(-c2ccccc2)n1)C1CCCCC1`, for which the values for the percent growth in the experiment on Streptococcus suis HE06 and in the experiment on Streptococcus suis P1/7 were 97.3 ± 2.1% and 95 ± 23%, respectively.

Take `CC(=O)Nc1ccc(NC(=O)c2cc(-c3cc(Cl)ccc3O)[nH]n2)cc1`: the percent growth was determined as 96.5 ± 11% with Streptococcus suis HE06 and 104 ± 13% with Streptococcus suis P1/7.

On to `COc1cccc(CC(=O)N2CCC(n3c(C)nc4ccc(F)cc43)CC2)c1`, for which the figures for the percent growth with Streptococcus suis HE06 and in the experiment with Streptococcus suis P1/7 were 104 ± 52% and 65.2 ± 15%, respectively.

Take `CN1CCCC1CCO[C@](C)(c1ccccc1)c1ccc(Cl)cc1` (stereo not given in full): the percent growth in the experiment on Streptococcus suis HE06 was determined as 86.3 ± 9.2%.

On to `O=[N+]([O-])c1cn2c(n1)OC[C@@H](OCc1ccc(OC(F)(F)F)cc1)C2`, for which the results for the percent growth with Streptococcus suis HE06 and in the experiment with Streptococcus suis P1/7 were 110 ± 13% and 90 ± 13%, respectively.

With `COc1nc2ccc(Br)cc2cc1[C@@H](c1ccccc1)[C@@](O)(CCN(C)C)c1cccc2ccccc12`, the percent growth came to 59.8 ± 13% in the experiment with Streptococcus suis HE06 and 68.8 ± 37% in the experiment with Streptococcus suis P1/7.

On to `CCc1nc2ccc(C(=O)NCc3ccc4c(c3)OCO4)cn2c1N(C)Cc1cccs1`, for which the percent growth in the experiment with Streptococcus suis HE06 was 122 ± 67%; in the experiment with Streptococcus suis P1/7 it was 72.9 ± 11%.

Take `O=C(Cn1ccnc1[N+](=O)[O-])NCc1ccccc1`: the percent growth with Streptococcus suis HE06 was 79.1 ± 10%; in the experiment on Streptococcus suis P1/7, 114 ± 48%.

In the case of `Cc1cc(Cl)c(S(=O)(=O)N2CCCC2)cc1OCC(=O)NC1CCCCC1`, the percent growth in the experiment on Streptococcus suis HE06 worked out at 87.7 ± 22%; in the experiment with Streptococcus suis P1/7, 63.6 ± 18%.

Turning to `O=C1[C@@H](Oc2ccccc2)[C@@H](c2ccc(Cl)cc2)N1CCn1cnc2c(NCc3ccccc3)ncnc21`, the percent growth with Streptococcus suis HE06 amounted to 94.9 ± 4.6%; in the experiment on Streptococcus suis P1/7 it was 112 ± 21%.

On to `Cc1[nH]c2ccccc2c1C(c1cccs1)N1CCN(C)CC1` (stereo not given), for which the figures for the percent growth in the experiment on Streptococcus suis HE06 and in the experiment with Streptococcus suis P1/7 were 49 ± 25% and 86.1 ± 38%, respectively.

Regarding `Cc1ccc(NC(=O)CC2COc3ccccc3O2)cc1Cl` (stereo not given), the percent growth came to 96.4 ± 1.4% in the experiment with Streptococcus suis HE06 and 95.7 ± 33% with Streptococcus suis P1/7.

For `Nc1ncc(-c2cn[nH]c2)cc1-c1nc2cc(Cl)cnc2[nH]1`, the figures for the percent growth with Streptococcus suis HE06 and in the experiment with Streptococcus suis P1/7 were 90.8 ± 5.4% and 74 ± 15%, respectively.

Take `Cc1cc(C)n2nc(C(=O)Nc3cc(C(F)(F)F)ccc3N3CCOCC3)nc2n1`: the percent growth was determined as 240 ± 280% in the experiment with Streptococcus suis HE06 and 81.4 ± 16% in the experiment with Streptococcus suis P1/7.

`Cc1nn2c(O)c3c(nc2c1-c1ccc(F)cc1)CCCC3`: the percent growth was determined as 63.3 ± 22% in the experiment with Streptococcus suis HE06 and 45.5 ± 21% with Streptococcus suis P1/7.

In the case of `COc1ccccc1C(C)NCC(=O)Nc1cc(C(F)(F)F)ccc1Cl` (stereo not given), the percent growth in the experiment with Streptococcus suis HE06 came to 86.8 ± 5.4%; with Streptococcus suis P1/7, 112 ± 23%.

As to `O=C(CCC1CCCCC1)Nc1cccc(-c2nnc(-c3ccco3)o2)c1`, the percent growth in the experiment on Streptococcus suis HE06 came to 93.8 ± 3.7%.

As for `O=C(Nc1cccc(-c2ccc(NCCCN3CCCC3)nc2)c1)c1ccccc1`, the percent growth in the experiment with Streptococcus suis HE06 worked out at 96.7 ± 23%; in the experiment on Streptococcus suis P1/7, 72.5 ± 24%.

`Cc1cc(Nc2ccc(C(F)(F)F)cc2)n2ccnc2n1` came in with a percent growth in the experiment on Streptococcus suis HE06 of 113 ± 12%.

On to `Nc1ncc(-c2ccc(C(F)(F)F)nc2)cc1-c1ccc(C(F)(F)F)nc1`, for which the percent growth is 98.8 ± 13% in the experiment with Streptococcus suis HE06 and 101 ± 35% in the experiment with Streptococcus suis P1/7.

For `O=C(C1CCN(c2cc(-n3cccc3)ncn2)CC1)N1CCc2ccccc2C1`, the percent growth in the experiment on Streptococcus suis HE06 came to 106 ± 15%; with Streptococcus suis P1/7 it was 59.5 ± 45%.

Turning to `CC(=O)NCC1CN(c2ccc(-c3ccc(CO)cc3)c(F)c2)C(=O)O1` (stereo not given), the percent growth came out at 0% in the experiment with Streptococcus suis HE06 and 0.214 ± 0.37% in the experiment on Streptococcus suis P1/7.

With `CCc1nc2ccccc2n1CC(O)COc1cc(C)ccc1Cl` (stereo not given), the percent growth in the experiment on Streptococcus suis HE06 stood at 65.7 ± 22%; in the experiment on Streptococcus suis P1/7 it was 103 ± 41%.

For the compound `CN1CCN(CCCOc2ncc(Nc3ncc(-c4ccc(C(F)(F)F)c(F)c4)nc3C(N)=O)cn2)CC1`, the percent growth was 114 ± 43% in the experiment with Streptococcus suis HE06 and 97.2 ± 9.4% with Streptococcus suis P1/7.

As for `Cc1nnc(NC(=O)c2cn(-c3ccccc3)nc2-c2ccccc2C)o1`, the percent growth came out at 0.31 ± 0.38% in the experiment with Streptococcus suis HE06 and 0.18 ± 0.31% in the experiment with Streptococcus suis P1/7.

`CNC(=O)C1Cc2ccccc2N1C(=O)Cc1ccc(F)cc1` (stereo not given): the percent growth was determined as 96.6 ± 1.8% in the experiment on Streptococcus suis HE06 and 94.5 ± 32% with Streptococcus suis P1/7.

Take `NCC(=O)N1CCn2c(nc(-c3ccccc3)c2Nc2ccc3c(c2)OCO3)C1`: the percent growth in the experiment on Streptococcus suis HE06 was 97.6 ± 33%; with Streptococcus suis P1/7, 71.3 ± 25%.

Turning to `Cc1ccc2nc(Cl)c(CNCc3cccs3)cc2c1`, the values for the percent growth in the experiment with Streptococcus suis HE06 and in the experiment with Streptococcus suis P1/7 were 93.6 ± 9.5% and 100 ± 21%, respectively.

For `CC(C)(C)n1nc(Cc2ccc(F)c(Cl)c2)c2c(N)ncnc21`, the percent growth in the experiment with Streptococcus suis HE06 worked out at 91.5 ± 3.1%; with Streptococcus suis P1/7 it was 105 ± 51%.

As to `Nc1ncnc2c1c(Cc1cccc3ccccc13)nn2CC1CCNCC1`, the percent growth in the experiment on Streptococcus suis HE06 is 105 ± 44%; with Streptococcus suis P1/7, 75 ± 5.4%.

Turning to `CC(=O)Oc1ccccc1C(=O)Nc1ncc([N+](=O)[O-])s1`, the values for the percent growth in the experiment with Streptococcus suis HE06 and in the experiment with Streptococcus suis P1/7 were 42.5 ± 18% and 35.5 ± 5.8%, respectively.

Regarding `Clc1ccc(-n2cc(COc3ccnc4ccccc34)nn2)cc1`, the percent growth in the experiment on Streptococcus suis HE06 worked out at 84.2 ± 6%; in the experiment on Streptococcus suis P1/7, 77.9 ± 13%.

As for `Nc1ncnc2c1ncn2[C@@H]1O[C@H](COS(=O)(=O)NC(=O)c2ccccc2O)[C@@H](O)[C@H]1O`, the percent growth in the experiment on Streptococcus suis HE06 came to 97.4 ± 8.2%; with Streptococcus suis P1/7 it was 78.6 ± 9.8%.

In the case of `COc1ccc(-c2cnc3ccc(NCc4ccc(S(N)(=O)=O)cc4)nn23)cn1`, the percent growth in the experiment on Streptococcus suis HE06 is 85.1 ± 6.3%; with Streptococcus suis P1/7, 89.2 ± 15%.

For `Cc1cc(NCC(C)C)c2n[nH]c(-c3ccccc3)c2n1`, the results for the percent growth with Streptococcus suis HE06 and in the experiment with Streptococcus suis P1/7 were 81.1 ± 5.3% and 122 ± 79%, respectively.

Regarding `CN1CCN(c2nccc3nc(-c4ccc(F)c(F)c4)[nH]c23)CC1`, the percent growth was found to be 82.2 ± 21% in the experiment with Streptococcus suis HE06 and 68.8 ± 13% in the experiment with Streptococcus suis P1/7.

On to `COc1cccc(NC(=O)c2c(NC(=O)c3cccnc3)sc3c2CCC3)c1`, for which the percent growth with Streptococcus suis HE06 turned out to be 98.2 ± 24%; in the experiment with Streptococcus suis P1/7 it was 86.6 ± 15%.

Consider `CCOC(=O)c1c(NC(=O)c2c(F)c(F)c(F)c(F)c2F)sc(C(N)=O)c1C`, for which the percent growth turned out to be 91.9 ± 6% in the experiment on Streptococcus suis HE06 and 83.2 ± 22% with Streptococcus suis P1/7.

Regarding `COc1ccc(C2(C(=O)Nc3ccc(Br)cc3)CCCC2)cc1`, the percent growth in the experiment on Streptococcus suis HE06 came out at 120 ± 25%; with Streptococcus suis P1/7, 92.5 ± 15%.
